# Screens from PubChem BioAssay.
# An excerpt weighted towards active compounds, which were near 21% of everything screened.
# SARS PLP yeast: inhibitors of SARS-CoV papain-like protease in yeast | S. cerevisiae expressing SARS-CoV PLpro, growth rescue | Potency, µM (series often up to 32.9 µM), inactives show at the highest dose activity, positive = growth rescue, hits mostly activators | 330,000 tested, 0.19% active; calls by dose curve; also: potency is read from the fitted curve at half-maximal effect; 0% is about no effect; nearly all actives have a fitted effect of over 55% in size
# Shiga inhibitor: Shiga toxin inhibition | Vero cells, Shiga toxin protein synthesis inhibition reporter | inhibition, % at 38.7 µM | 290,000 tested, 9.2% active; in the data active = inhibition mostly above about 28%, no sharp cut-off; inactive = mostly below about 43%; also: 0% is about no effect
# Pf growth 48h: inhibits P. falciparum growth in the first generation, 48 h. 310,000 tested, 5.9% active. Potency, µM (titrated, usually from 28.7 µM), for inactives: top-dose activity change, negative = inhibition, hits mostly inhibitors. P. falciparum luciferase growth in erythrocytes, 48 h; also: potency is read from the fitted curve at half-maximal effect; % is scaled to controls: 0 for no effect and ±100 for the full control effect
#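 Parasite viability was followed by luminescence of a genomically integrated firefly luciferase. Cultures held 0.1% parasitemia at 2% hematocrit (final), incubated under 5% CO2 at 37 C.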
# NS1 inh: inhibitors of influenza NS1 protein function | Potency, µM (top dose mostly 46.1 µM), for the others: at the top dose activity, positive = more growth | 270,000 tested, 0.4% active | AID 2326; calls by dose curve; also: potency is read from the fitted curve at half-maximal effect; actives are rising curves; nearly all actives have a fitted effect of over 50% in size
#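 S. cerevisiae expressing influenza A NS1, grown in glucose, washed, then diluted 1:100 into pH 6.0 -URA galactose medium with 23 nl compound. Growth recovery read as OD600; NS1-free strain serves as control.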
# Cycloheximide cs: counter-screen hit for Shiga toxin inhibitors, cycloheximide | cell reporter, cycloheximide protein synthesis inhibition counterscreen | max response, % | 300,000 tested, 12% active; in the data active = max response mostly above about 13%, no sharp cut-off; inactive = mostly below about 14%; also: read at 38.3 µM for the half of the compounds with a filed dose; 0% is about no effect
# Pf growth 96h: P. falciparum growth inhibition at 96 hours; P. falciparum luciferase reporter growth, 96 h; Potency, µM (highest dose often 28.7 µM), without a hit: top-dose activity change, negative = inhibition, hits mostly inhibitors; 320,000 tested, 6.9% active; AID 504834; also: potency is read from the fitted curve at half-maximal effect; % is scaled to controls: 0 for no effect and ±100 for the full control effect
#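 P. falciparum expressing integrated firefly luciferase grown in erythrocytes (2% hematocrit, 0.05% parasitemia final) with compounds for 96 hours at 37 C, 5% CO2. Growth inhibition read as loss of luminescence after adding luciferase detection reagent.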
# * = called active by the depositor; ? = inconclusive; nt = not tested or not shown; + = active, no number. Unless noted, calls follow the shape of the dose curve; as a rule, active = well fitted inhibition curve with a large enough effect; inconclusive = small, poorly fitted or top-dose-only effect, or another doubt; inactive = no such curve, though single readings can be large or run the other way.
SMILES,SARS PLP yeast,Shiga inhibitor,Pf growth 48h,NS1 inh,Cycloheximide cs,Pf growth 96h
CCOc1cccc(/C=N/NC(=O)c2cc(C3CC3)[nH]n2)c1O,?,2,2%,-26%,18*,?
O=C(NCCc1ccccc1)c1noc2c1CCc1ccccc1-2,3%,39*,25%,-14%,19*,-1%
COCCN(Cc1cn[nH]c1-c1ccc2cc(OC)ccc2c1)C(C)C,0%,28,15%,-26%,16,12µM*
N#Cc1cc2[nH]c3ccccc3c2[n+](-c2ccc([N+](=O)[O-])cc2)c1N,14%,-6,?,nt,-4,?
O=C(CC1Sc2ccccc2NC1=O)Nc1cccc(-c2nnc3n2CCCCC3)c1 (stereo not drawn),3%,97*,9.3µM*,-4%,13,13µM*
CCO[C@@H]1OC(C(=O)N2CCN(Cc3ccccc3)CC2)=C[C@H](c2csc3ccccc23)[C@H]1CCCO,-1%,-19,?,-9%,-3,6.6µM*
CC(C)OCCCn1c(=N)c(C(N)=S)cc2c(=O)n3ccccc3nc21,6%,-23,nt,11%,-2,13µM*
CCOC(=O)NC(=S)Nc1ccc(OC)cc1,1%,33,36%,3%,18*,-2%
O=C(N/C(=C\c1ccc(Br)cc1)C(=O)N1CCCC1)c1ccccc1F,0%,14,10%,4%,-1,?
O=C(NCCO)c1ccc(Cl)c(Cl)c1,-2%,-24,14%,-4%,-6,15µM*
COCCN(C(=O)CSc1nnc(-c2cccc(F)c2)n1N)c1c(N)n(CC(C)C)c(=O)[nH]c1=O,-2%,-7,-12%,4%,2,6%
Cc1cc(C(=O)COC(=O)c2cccc(NS(C)(=O)=O)c2)c(C)n1CC1CCCO1 (stereo not drawn),1%,nt,nt,nt,nt,nt
O=C(COc1ccccc1Cl)Nc1ccccc1C(=O)N1CCCCC1,-5%,85*,44%,-5%,43*,2%
Cc1nnc(SCc2cnc(-c3ccc(C(C)C)cc3)s2)n1C,9%,39,250%,-8%,27*,12µM*
Cc1ccc(CN2C(=O)C(C)Oc3ccccc32)cc1 (stereo not drawn),-3%,4,20%,-4%,2,-25%
Cc1ccc(-n2ncc3c2CC(C)(C)CC3NC(=O)c2ccccn2)cc1 (stereo not drawn),-11%,-2,-19%,-13%,21*,15µM*
CCC(C(=O)OCC(=O)Nc1cc(C)ccc1OC)c1ccccc1 (stereo not drawn),-2%,32,0%,nt,26*,21%
COc1ccccc1NC(=S)N(Cc1ccco1)Cc1cc2cc(C)cc(C)c2[nH]c1=O,5%,-5,3.3µM*,7%,-3,-17%
CC(=O)OCC(NC(=O)C(COCc1ccccc1)NC(=O)OC(C)(C)C)C1OC(n2cc(C)c(=O)[nH]c2=O)C(OC(C)=O)C1OC(C)=O (stereo not drawn),nt,-2,nt,nt,1,nt
COc1ccc([C@@H]2[C@@H]3C(=O)N(C(C)(C)C)C(=O)[C@@H]3[C@]3(C)C(=O)N(c4ccc(C(F)(F)F)cc4)C(=O)N23)cc1,-9%,24*,?,-15%,21*,?
N#Cc1c(NC(=O)CCC(=O)O)ccc2ccccc12,nt,nt,nt,-1%,nt,nt
O=C(C1CCCN(S(=O)(=O)c2cccc3cccnc23)C1)N1CCN(c2ccc(F)cc2)CC1 (stereo not drawn),0%,3,nt,-18%,1,-101%
CCn1c(SCC(=O)NC(=O)Nc2ccc3c(c2)OCCO3)nnc1-c1cccs1,3%,46,nt,-31%,18*,-23%
O=C(Nc1cccc(F)c1)C1C2C=CC3(CN(CCCN4CCOCC4)C(=O)C13)O2 (stereo not drawn),5%,7,18%,-2%,9,?
Cc1cccc(NC(=S)NC(=O)c2cccs2)n1,19%,115*,-4%,-2%,24*,12%
SMILES,SARS PLP yeast,Shiga inhibitor,Pf growth 48h,NS1 inh,Cycloheximide cs,Pf growth 96h
CC1=CC(C)(C)NC(=S)N1C(C)c1ccccc1 (stereo not drawn),0%,-7,?,7%,-6,12%
CC(NC(=O)Cc1cc(F)cc(F)c1)C(=O)NC(C(=O)OC(C)(C)C)c1ccccc1 (stereo not drawn),nt,-8,nt,nt,1,nt
O=C(NCCc1ccc(Cl)cc1)C1COc2ccccc2O1 (stereo not drawn),-14%,-3,2%,5%,13*,-2%
CNC(=O)COc1ccccc1C(=O)Nc1ccc2c(c1)oc1ccccc12,-5%,20,nt,4%,6,4.7µM*
CCOc1ccc(/C=C2\CCC(C3CCCC3)C2=O)cc1 (stereo not drawn),1%,21,145%,2%,22*,4%
O=C(COC(=O)Cc1ccccc1F)Nc1ccc2c(c1)OCO2,-6%,-5,?,nt,6,9%
O=C1C(=O)N(CCS(=O)(=O)c2ccccc2)c2ccc(F)cc21,3%,6,?,2%,2,9.3µM*
CC(C)(C)n1ncc2c(=O)n(CC(=O)N3CCCCC3)cnc21,1%,18,34%,-1%,15,19%
Cc1cc(C(=O)N2CCC(C(F)(F)F)n3nccc32)on1 (stereo not drawn),?,-13,-28%,?,0,nt
COc1ccc(C(=O)C2CCCN(Cc3cn[nH]c3-c3ccc(F)cc3)C2)cc1OC (stereo not drawn),-1%,12,-7%,1%,-2,6%
CCCCN(CCCC)S(=O)(=O)c1ccc(NC(=O)c2cccs2)cc1,-9%,-8,nt,2%,-5,0.41µM*
C/C(=N\NC(=O)c1cc(-c2ccc(Cl)s2)[nH]n1)c1ccncc1,1%,-3,?,-12%,-3,27%
O=C(NC1CC1)C1CC(=O)N(c2cccc(Cl)c2Cl)C1 (stereo not drawn),-2%,-20,-15%,-10%,-5,-10%
CCc1ccc(-c2ccc(SCC(=O)Nc3nnc(C)s3)nn2)cc1,0%,80*,145%,3%,21,53%
O=C(CCCn1c(=S)[nH]c2cc3c(cc2c1=O)OCO3)N1CCN(c2ccc(Cl)cc2)CC1,19%,-38,-30%,?,1,51%
O=C(Nc1ccc(F)c(F)c1)c1ccc(F)c(S(=O)(=O)N2CCOCC2)c1,6%,-14,?,-1%,-5,?
Cc1cc(C)cc(NC(=O)N2CCCN(c3ncccc3[N+](=O)[O-])CC2)c1,0%,-3,?,0%,1,?
O=C(O)c1ccc(N/N=C/c2cn(Cc3ccc(F)cc3)c3ccccc23)cc1,-2%,70*,24%,10%,29*,79%
CC(C)CC1c2[nH]c3ccccc3c2CCN1C(=O)c1cnccn1 (stereo not drawn),1%,76*,?,1%,51*,?
Cn1c(C(=O)Nc2ccc3c(c2)OCCO3)cc2sccc21,-9%,47*,130%,-57%,36*,0%
CS(=O)(=O)N(CC(=O)O)Cc1ccccc1,nt,nt,nt,3%,nt,nt
C=CCN(c1ccccc1)S(=O)(=O)c1cc2c(cc1C)NC(=O)CO2,9%,7,3%,11%,-2,?
Cc1c(/C=N/NC(=O)c2ccccc2O)c2ccccn2c1C(=O)c1ccc(F)cc1,5%,27,8.3µM*,?,15*,?
